Bioassay records deposited in PubChem by National Center for Advancing Translational Sciences (NCATS).
HT1080-NT tox: kills 2HG-producing HT-1080-NT fibrosarcoma cells; HT-1080-NT fibrosarcoma viability, CellTiter-Glo ATP luminescence, 48 h; Potency, µM (highest dose often 46.1 µM), inactives show at the top dose activity, negative = less viability, usual class: cytotoxic; actives 1.6% (n = 360,000);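 also: NT is the 2HG producing partner of a matched IDH1 knockdown line; potency is read from the fitted curve at half-maximal effect; 0% = DMSO-treated cells and -100% = media-only wells without cells; nearly all actives have a fitted effect of over 55% in size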
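Viability by CellTiter-Glo luminescence after 48 h compound exposure at 37C of HT-1080-NT cells (750/well, RPMI, 5% FBS). % activity scaled between DMSO wells and medium-only wells, then curve-fitted and categorized by curve class.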
DT40 TDP1 no CPT: qHTS for Inhibitors of human tyrosyl-DNA phosphodiesterase 1 (TDP1): qHTS in cells in absence of CPT. Potency, µM (doses to about 46.2 µM), for inactives: top-dose activity change, negative = growth inhibition, most hits filed as inhibitors. actives 15% (n = 420,000). DT40 Tdp1-/- hTDP1 cells, no CPT, ATP luminescence, 48 h; also: potency is read from the fitted curve at half-maximal effect; nearly all actives have a fitted effect of over 55% in size
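Growth of hTDP1-complemented DT40 Tdp1-knockout cells is measured by ATP luminescence after at least 48 hr compound exposure at 37 °C, with DMSO substituting for the 20 nM CPT used in the parallel screen.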
IL-1B inflam inh: inflammasome signaling inhibition, IL-1 beta readout. actives 4.7% (n = 360,000). AID 743279. THP-1 LPS/ATP IL-1B secretion, AlphaLISA, 16 h; stronger effect = lower value. activity change, % at 57.5 µM; in the data active = activity change below about -50%; inconclusive = mostly about -30% to -49%
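THP-1 cells pretreated 1 hr with compounds (up to 57.5 uM final), then stimulated with LPS (250 ng/mL final) plus ATP (1.25 mM final); secreted IL-1B measured by AlphaLISA after 16 hr, decreased signal indicating inhibition.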
HT1080 IDH1KD tx: kills HT-1080 cells with IDH1 knockdown; HT-1080 IDH1 knockdown viability, ATP luminescence, 48 h; AID 686971; actives 2% (n = 360,000); Potency, µM (highest dose often 46.1 µM), for the others: at the highest dose activity, negative = toxicity, hits mostly cytotoxic;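 also: potency is read from the fitted curve at half-maximal effect; 0% = DMSO wells and -100% = cell-free medium wells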
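Viability of IDH1-knockdown HT-1080 fibrosarcoma cells was assessed by CellTiter-Glo after 48 h at 37 °C with titrated compound; concentration-effect curves were classified by fit quality and response size.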
12-LOX inh: blocks human arachidonate 12S-lipoxygenase | actives 1.1% (n = 580,000) | purified 12hLO, xylenol orange hydroperoxide absorbance | Potency, µM (highest dose often 108 µM), for inactives: top-dose activity change, negative = inhibition, actives largely listed as inhibitors | P18054; also: potency is read from the fitted curve at half-maximal effect
Target sequence (P18054 whole entry, looked up): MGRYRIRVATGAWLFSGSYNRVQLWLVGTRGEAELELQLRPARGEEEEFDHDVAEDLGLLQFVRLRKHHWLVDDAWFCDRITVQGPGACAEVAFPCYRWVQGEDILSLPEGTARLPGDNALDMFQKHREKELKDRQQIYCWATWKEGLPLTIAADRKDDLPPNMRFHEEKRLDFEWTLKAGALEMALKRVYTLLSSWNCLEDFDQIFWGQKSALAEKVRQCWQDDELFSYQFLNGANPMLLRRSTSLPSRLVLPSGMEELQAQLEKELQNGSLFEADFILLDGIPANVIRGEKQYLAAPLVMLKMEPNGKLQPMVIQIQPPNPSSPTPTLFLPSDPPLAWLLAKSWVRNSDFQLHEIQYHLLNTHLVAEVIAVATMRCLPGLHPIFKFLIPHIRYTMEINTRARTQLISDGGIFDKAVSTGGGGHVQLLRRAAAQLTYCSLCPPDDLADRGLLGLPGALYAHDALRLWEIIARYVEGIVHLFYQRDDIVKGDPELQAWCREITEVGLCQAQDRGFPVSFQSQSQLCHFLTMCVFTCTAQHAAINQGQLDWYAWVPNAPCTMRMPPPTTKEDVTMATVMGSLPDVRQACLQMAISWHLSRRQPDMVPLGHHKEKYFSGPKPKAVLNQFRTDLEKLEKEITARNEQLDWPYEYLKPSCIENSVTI
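Purified human 12hLO at 150 nM in 25 mM Hepes, 0.01% Triton X-100, pH 7.0, preincubated 15 min at room temperature with compound. Reaction started with 40 uM arachidonic acid, 30 min at room temperature. Hydroperoxide measured by Fe-xylenol orange, 573/405 nm absorbance ratio.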
TDP1 cell CPT: DT40-hTDP1 cell growth loss with CPT | AID 686979 | Potency, µM (highest dose often 46.2 µM), inactives show at the top dose activity change, negative = growth inhibition, actives largely listed as inhibitors | actives 12% (n = 420,000) | chicken DT40 Tdp1-/-;hTDP1 cells + 20 nM CPT, ATP luminescence, 48 h; also: potency is read from the fitted curve at half-maximal effect; nearly all actives have a fitted effect of over 55% in size
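Chicken DT40 Tdp1-/- cells complemented with human TDP1, 400 cells/well, exposed to compounds plus 20 nM camptothecin for at least 48 h at 37 C; viability read as ATP content by CellTiter-Glo luminescence.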
Active calls of the source: *; [ ] = remark or other dose. Many of the other results were omitted from the sample, so hits are more common in it than they were. Unless noted, calls follow the shape of the dose curve; as a rule, active = well fitted curve in the direction sought with a large enough effect; inconclusive = small, poorly fitted or top-dose-only effect, or another doubt; inactive = no such curve, though single readings can be large; an effect the other way counts as inactive or inconclusive. Unless noted, % is scaled to controls: 0 for no effect and ±100 for the full control effect.

`COc1ccc(C(CNC(=O)c2oc3cc(C)c(Cl)cc3c2C)N2CCCCC2)cc1` (centres undefined) gave HT1080-NT tox 9%, DT40 TDP1 no CPT inconclusive, IL-1B inflam inh 23, HT1080 IDH1KD tx 1%, 12-LOX inh -6% and TDP1 cell CPT 13µM*.
Cc1cc(C)n(-c2nc(NCC(C)O)c3c4c(sc3n2)CCCC4)n1 (centres undefined) was read as HT1080-NT tox -8%, DT40 TDP1 no CPT 18µM*, IL-1B inflam inh -17, HT1080 IDH1KD tx -7%, 12-LOX inh inconclusive and TDP1 cell CPT inconclusive.
Cc1cc(S(=O)(=O)N2CCOCC2)ccc1OCC(=O)Nc1ccccc1F was read as HT1080-NT tox -1%, DT40 TDP1 no CPT 15%, IL-1B inflam inh 18, HT1080 IDH1KD tx 1%, 12-LOX inh -14% and TDP1 cell CPT 2%.
Screening COc1cc2c(cc1OC)C(c1ccc(Cl)cc1)N(c1cccc(C#N)c1)C(=O)C2 (centres undefined) returned DT40 TDP1 no CPT inconclusive, 12-LOX inh -15% and TDP1 cell CPT 23µM*.
For CCCc1nn(-c2ccccc2C)c(OC(C)=O)c1-c1ccc(NC(=O)CC)cc1 the results were 12-LOX inh 33%.
Screening O=C(CSc1nc2ccccc2c(=O)n1-c1cccc(C(F)(F)F)c1)NC1CC1 returned HT1080-NT tox -7%, DT40 TDP1 no CPT inconclusive, IL-1B inflam inh inconclusive, HT1080 IDH1KD tx -1%, 12-LOX inh -17% and TDP1 cell CPT 18µM*.
For Cc1ccc2nc(-c3ccccc3)c(Cc3ccsc3)n2c1 the results were HT1080-NT tox 1%, DT40 TDP1 no CPT 16µM*, IL-1B inflam inh -13, HT1080 IDH1KD tx -6%, 12-LOX inh -5% and TDP1 cell CPT 15µM*.
`CCc1cccc(NC(=O)C2CCCN(c3ncnc4onc(-c5ccc(F)cc5)c34)C2)c1` (centres undefined) gave DT40 TDP1 no CPT 10µM*, 12-LOX inh 3% and TDP1 cell CPT 13µM*.
`O=C(Cn1c(=O)oc2cc(S(=O)(=O)N3CCCC3)ccc21)NCc1ccc(Cl)cc1` gave DT40 TDP1 no CPT 21µM*, 12-LOX inh inconclusive and TDP1 cell CPT 16µM*.
Screening NCCCC(=O)N1CCC2(CC1)CN(C(=O)Cc1ccc(Cl)cc1)CCO2 returned 12-LOX inh 2%[6.33 µM].
`CCCc1[nH]nc2c1C(c1cn[nH]c1-c1ccc(F)cc1)C(C#N)=C(N)O2` (centres undefined) gave HT1080-NT tox inconclusive, DT40 TDP1 no CPT 10µM*, IL-1B inflam inh -90*, HT1080 IDH1KD tx -27% and TDP1 cell CPT 9.2µM*.
`CCC(C)(C)NC(=O)CSc1nnc(N2CCCC2)n1-c1ccc(C)cc1` gave 12-LOX inh 55%.
Screening O=C(c1ccc(F)c(F)c1)c1cc2cc(Br)ccc2o1 returned 12-LOX inh -10%.
`COc1cc(C(=O)Nc2c(C(=O)O)[nH]c3ccc(Br)cc23)cc(OC)c1OC` gave HT1080-NT tox -13%, DT40 TDP1 no CPT -14%, IL-1B inflam inh 20, HT1080 IDH1KD tx 1%, 12-LOX inh 40µM* and TDP1 cell CPT -4%.
`COc1cccc(NC(=O)C2(C)CCN2Cc2ccc(OC(C)C)cc2)c1` (centres undefined) gave HT1080-NT tox 9%, DT40 TDP1 no CPT inconclusive, IL-1B inflam inh 0, HT1080 IDH1KD tx 5%, 12-LOX inh 1% and TDP1 cell CPT inconclusive.
For CC(Cn1cccn1)NC(=O)c1cc(Cl)c2c(c1)OCCO2 (centres undefined) the results were 12-LOX inh 44%.
